# High-throughput results (PubChem)
# A selection: hits, their analogues and other compounds. The true share with any hit is near 4.2%.
# ALOX15 inhib – blocks human 15-lipoxygenase activity; P16050; Potency, µM (highest dose often 57.1 µM), without a hit: at the top dose activity change, negative = inhibition, most hits filed as inhibitors; AID 887; purified 15hLO-1, xylenol orange hydroperoxide absorbance; 74,000 tested, 1.4% active; also: potency is read from the fitted curve at half-maximal effect; % is scaled to controls: 0 for no effect and ±100 for the full control effect; nearly all actives have a fitted effect of over 55% in size
# Target sequence (P16050 whole entry, looked up): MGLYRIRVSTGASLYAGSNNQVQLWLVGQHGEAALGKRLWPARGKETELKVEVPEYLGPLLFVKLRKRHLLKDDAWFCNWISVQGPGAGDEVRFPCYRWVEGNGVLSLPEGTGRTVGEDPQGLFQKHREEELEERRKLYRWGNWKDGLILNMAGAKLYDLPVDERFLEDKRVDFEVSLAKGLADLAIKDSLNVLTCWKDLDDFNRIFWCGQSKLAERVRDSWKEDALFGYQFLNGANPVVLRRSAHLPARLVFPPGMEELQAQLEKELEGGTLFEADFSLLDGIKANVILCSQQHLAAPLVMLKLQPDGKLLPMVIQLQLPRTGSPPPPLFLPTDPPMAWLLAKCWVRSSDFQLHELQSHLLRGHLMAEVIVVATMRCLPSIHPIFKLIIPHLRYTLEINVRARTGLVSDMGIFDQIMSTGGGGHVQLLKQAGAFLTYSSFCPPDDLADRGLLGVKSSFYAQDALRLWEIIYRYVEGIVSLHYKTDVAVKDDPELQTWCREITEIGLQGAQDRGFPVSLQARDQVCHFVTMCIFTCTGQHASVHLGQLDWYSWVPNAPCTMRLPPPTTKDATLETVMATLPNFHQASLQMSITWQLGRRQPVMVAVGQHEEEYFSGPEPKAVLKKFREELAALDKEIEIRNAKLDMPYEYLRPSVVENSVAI
#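 Quantitative HTS in 25 mM Hepes pH 7.5 containing 0.01% Triton X-100: human 15hLO-1 at 40 nM, arachidonic acid at 50 uM, 6 min turnover. Product quantified via ferrous oxidation/xylenol orange, 573:405 nm absorbance ratio.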
# Tau filament bind – binders of human tau filaments. 71,000 tested, 2% active. recombinant tau filaments, thioflavin S fluorescence, 15 h; filaments grown with octadecylsulfate alongside compound. Potency, µM (titrated, usually from 57.1 µM), without a hit: at the highest dose activity change, negative = inhibition. AID 596;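 also: potency is read from the fitted curve at half-maximal effect; % is scaled to controls: 0 for no effect and ±100 for the full control effect; actives lower thioflavin S fluorescence by blocking filaments or displacing dye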
#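 Tau 2 uM in ThS buffer dispensed; compound added; 60 uM ODS added (finals 1 uM tau, 30 uM ODS); 15 h 37 C; fluor ex450/em510.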
# YjeE inh – inhibitors of E. coli YjeE (TsaE); purified YjeE enzyme, qHTS inhibition assay; Potency, µM; 71,000 tested, 0.05% active
#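 Fluorescence polarization of a BODIPY Texas Red–ADP probe (2 uM) bound to purified YjeE (10 uM) was read after 15 min room-temperature incubation with compounds. Loss of polarization marks inhibitors; ADP serves as titrated control.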
# Hsp90 Hop PPI – changes Hsp90-Hop TPR2A binding signal, up or down. Potency, µM (series often up to 57 µM), for the others: at the top dose activity change, negative = inhibition. 71,000 tested, 0.44% active. AlphaScreen TPR2A-His6 binding biotin-Hsp90 C-terminal peptide. AID 595; active = well fitted curve in either direction with a large enough effect; inconclusive = small, poorly fitted or top-dose-only effect, or another doubt; also: potency is read from the fitted curve at half-maximal effect; % is scaled to controls: 0 for no effect and ±100 for the full control effect
# ERK AVP inh – inhibitors of vasopressin-stimulated ERK signaling pathway; HEK293-V1b, vasopressin-stimulated pERK AlphaScreen; Potency, µM (series often up to 57.5 µM), without a hit: top-dose activity, negative = inhibition, actives largely listed as inhibitors; 72,000 tested, 0.99% active; AID 995; also: potency is read from the fitted curve at half-maximal effect; % is scaled to controls: 0 for no effect and ±100 for the full control effect; nearly all actives have a fitted effect of over 55% in size
#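 qHTS, compounds titrated on V1b-expressing HEK293 cells. Preincubation 30 min at 37C, vasopressin 25 nM for 5 min, lysis 10 min, bead incubation 5 hr at room temperature.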
# DNA Pol III inh – blocks replication by bacterial DNA polymerase III holoenzyme; reconstituted DNA polymerase III holoenzyme replication, biochemical; Potency, µM (series often up to 57.1 µM), inactives show at the highest dose activity change, negative = inhibition; 71,000 tested, 0.25% active; AID 603; also: potency is read from the fitted curve at half-maximal effect; % is scaled to controls: 0 for no effect and ±100 for the full control effect
#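 Reconstituted *E. coli* holoenzyme (0.35 nM Pol III, 1 nM beta, 154 nM SSB, 2 nM primase) was preincubated with compound for 15 min at RT. Synthesis on 1.4 nM ssM13Gori ran 35 min, then was stopped with PicoGreen/EDTA and read as dsDNA fluorescence.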
# Numbers without * were called inactive; i = inactive; ? = inconclusive; nt = not tested or not shown; ! = not active in a repeat; [ ] = another dose, or the depositor's remark. Unless noted, calls follow the shape of the dose curve; as a rule, active = well fitted curve in the direction sought with a large enough effect; inconclusive = small, poorly fitted or top-dose-only effect, or another doubt; inactive = no such curve, though single readings can be large; an effect the other way counts as inactive or inconclusive.
SMILES,ALOX15 inhib,Tau filament bind,YjeE inh,Hsp90 Hop PPI,ERK AVP inh,DNA Pol III inh
COC(=O)c1ccc(C23CC4(C2)[C@H](CN(CC2CCCCC2)[C@@H]4c2ccccc2)C3c2ccccc2)cc1 (stereo partly drawn),nt,nt,nt,nt,-2%,nt
O=S1(=O)NC(=NC2CCCCCC2)c2ccccc21,-3%,13%,i,3%,-11%,-7%
CCSc1nnc(NC(=O)c2cnccn2)s1,16%,-11%,i,-11%,2%,0%
O=C(c1ccc(F)cc1)C1CCN(CCn2c(=O)[nH]c3ccccc3c2=O)CC1,-10%[25.6 µM],32µM*!,i,1%,23%,-7%
COc1ccc(NC(C)=O)cc1NC(=O)CCn1c(=O)sc2ccccc21,6%,24%,i,-8%,13%,-3%
O=c1c(-c2cccc(Cl)c2)nc2cncnc2n1Cc1ccccc1Cl,5%,6.3µM*,i,-1%,?,-7%
Cc1cc(N2CCOCC2)c2c(N)c(C)cc(C)c2n1,2%,16µM*,i,-7%,-23%,-6%
CCOc1ccccc1NC(=O)CC1Nc2cc(C)c(C)cc2NC1=O (stereo not drawn),?,4µM*,i,-2%,-5%,1%
Cc1ccc(-c2nc3ncccn3c2Nc2ccc3c(c2)OCO3)o1,-21%,13µM*,i,-15%,?,8%
COCCOC(=O)C(C#N)c1nc2ccccc2nc1N1CCN(Cc2ccccc2)CC1 (stereo not drawn),-8%,?,i,-7%,-28%,-4%
c1ccc(Nc2nc(-c3ccoc3)nc3ccccc23)cc1,-8%,13µM*,i,1%,-28%,-4%
O=C1CCCCCC1C1(O)C(=O)Nc2ccccc21 (stereo not drawn),3%,12%,i,1%,-23%,-7%
Cn1c(=O)c2c(nc(NCCCO)n2C/C=C/c2ccccc2)n(C)c1=O,-15%,4%,i,-1%,?,4%
COc1cc(NC(=O)CN2C(=O)NC(C)(CCC(C)C)C2=O)cc(OC)c1 (stereo not drawn),-2%,-10%,i,-3%,5%,-7%
CCOc1cc(CNC(=O)CN2C(=O)c3ccccc3S2(=O)=O)ccc1OC,21%,2%,i,-3%,7%,0%
CCOC(=O)CSc1nc2ccccc2c(=O)n1C1CCCC1,3%,-13%,i,-3%,-15%,-7%
O=C1c2ccccc2C(Nc2ccc3c(c2)OCO3)N1Cc1ccco1 (stereo not drawn),?,13µM*,i,?,25µM*,2%
CCCCOc1ccc(-c2nnn(C(C)(C)C(=O)OC)n2)cc1,-4%,-5%,i,25µM*,32%,-8%
CCOC(=O)c1c(C)oc2cc(Br)c(O)c(Br)c12,?,-4%,i,-3%,-27%,5%
CCOc1ccc(NCc2nnc(SCC(=O)Nc3cc(C)on3)n2-c2ccc(OC)cc2)cc1,-11%,16µM*,i,-23%,17%,-6%
OC[C@H](CCc1c[nH]c2ccccc12)c1c[nH]c2ccccc12,3.2µM*,-7%[11.4 µM],i,-11%[11 µM],-23%[11.5 µM],1%[11.4 µM]
COc1ccccc1N=c1oc2c(OC)cccc2cc1C(=O)NCc1ccco1,-2%,2.5µM*,i,-3%,-4%,0%
CCC(=O)OCCn1c(Br)nc2c1c(=O)[nH]c(=O)n2C,-6%,-2%,i,0%,-10%,-4%
CCOC(=O)c1cc(-c2ccc(C)o2)nn1CCC#N,-2%,-5%,i,1%,-6%,-3%
CC(Nc1n[nH]c(=S)[nH]c1=O)C(=O)OCc1ccccc1 (stereo not drawn),-18%,-9%,i,-4%,8%,0%
SMILES,ALOX15 inhib,Tau filament bind,YjeE inh,Hsp90 Hop PPI,ERK AVP inh,DNA Pol III inh
Cc1nc(N=Nc2cc(S(=O)(=O)O)c3cc([N+](=O)[O-])cc(S(=O)(=O)O)c3c2)c(COP(=O)(O)O)c(C=O)c1O,10µM*!,?,i,-23%,?,32µM*
COCCn1c(=N)c(C(=O)NCCc2ccccc2)cc2c(=O)n3cccc(C)c3nc21,4%,3.2µM*,i,-1%,-9%,-3%
Cc1ccc(C2C(C#N)=C(N)SC(N)=C2C#N)o1,6.3µM*,-2%,i,-10%,-21%,-7%
CCC(=Nc1ccc(N)cc1)C1=C(O)C(C(=O)OC)C(C)(C)CC1=O (stereo not drawn),-21%,16µM*,i,-22%,?,-7%
Clc1ccc2c(c1)C1OCCC1C(c1ccco1)N2 (stereo not drawn),-29%,25µM*,i,?,-22%,4%
Cc1cc(C)nc(NC(=O)CSc2nn(C)c(=S)s2)n1,4%,9%,i,-3%,0%,4%
CCCCC(NS(=O)(=O)c1ccc(OC)cc1)C(=O)O (stereo not drawn),5%,3%,i,0%,-14%,-4%
Fc1ccc(-c2nc3nc4ccccc4nc3n2Cc2ccco2)cc1,-24%,16µM*,i,0%,-24%,-6%
COc1ccc(NC(=O)C2CCCN2S(=O)(=O)c2ccc3c(c2)CCC(=O)N3)c(OC)c1 (stereo not drawn),2%,25µM*,i,-10%,-7%,2%
COc1cc(N)c(Cl)cc1C(=O)N[C@H]1CCN(CCCOc2ccc(F)cc2)C[C@@H]1OC,?,?,i,-1%,32µM*,-6%
S=c1nc(-c2ccccc2)n(Cc2ccco2)c2c1CCCC2,-9%,nt,nt,nt,nt,nt
CCCN1C(=O)c2cc(C(=O)O)ccc2C1O (stereo not drawn),20µM*,-13%,i,1%,nt,-7%
CCN(CC)C(C)CN1c2ccccc2Sc2ccccc21 (stereo not drawn),25µM*,nt,nt,nt,10%,nt
O=C(C1=C(O)C(=O)N(Cc2ccco2)C1c1cccnc1)c1cc2ccccc2o1 (stereo not drawn),16µM*,153%,i,-19%,?,-8%
Cn1c(=O)c2c(nc(NC3CCCCC3)n2CC(=O)C23CC4CC(CC(C4)C2)C3)n(C)c1=O,-23%,-2%,i,-3%,10%,-6%
Nc1c(C(=O)N2CCCCC2)sc(=S)n1-c1ccccc1,10µM*,-11%,i,-11%,?,-2%
Cc1cc(NS(=O)(=O)c2ccc(Nc3nc(-c4sc(N)nc4C)cs3)cc2)no1,-25%,23%,i,-3%,-22%,1%
CN(C)c1ccc(-c2ccc3ncnc(-n4ccnc4)c3c2)cc1,10%,3.2µM*,i,0%,31%,-5%
O=C1NC(c2cccs2)Nc2sc3c(c21)CCCC3 (stereo not drawn),25µM*,2.5µM*,i,?,?,?
C=CC1=C(C)C2=NC1=CC1=NC(=CC3=NC(=CC4=NC(=C2)C(C)=C4CCC(=O)O)C(CCC(=O)O)=C3C)C(C=C)=C1C.[Zn],10µM*,0.79µM*,79µM*,5µM*,10%,25µM*
CCOC(=O)c1c(C)oc2c1c1c(c3ccccc32)OCN(Cc2cccnc2)C1,2µM*,47%,i,-22%,-3%,-2%
O=C(O)CCc1ccc(-c2ccc(F)cc2)n1Cc1ccco1,-20%,-5%,i,-3%,-30%,-13%
O=c1oc(-c2cccc(S(=O)(=O)N3CCOCC3)c2)nc2ccccc12,0%,-3%,i,0%,11%,-4%
